Screening results (PubChem BioAssay)
G9a block: qHTS Assay for Inhibitors of Histone Lysine Methyltransferase G9a; G9a H3K9 monomethylation, AlphaScreen, 2 h; Potency, µM (top dose mostly 102 µM), for inactives: at the top dose activity, negative = inhibition, most hits filed as inhibitors; Histone-lysine N-methyltransferase EHMT2 (Homo sapiens), Q96KQ7; 8.8% of 350,000 active; note: % is set by controls: 0 for no effect and ±100 for the full control effect; nearly all actives have a fitted effect of over 75% in size
Target sequence (Q96KQ7 913-1193 limits assumed): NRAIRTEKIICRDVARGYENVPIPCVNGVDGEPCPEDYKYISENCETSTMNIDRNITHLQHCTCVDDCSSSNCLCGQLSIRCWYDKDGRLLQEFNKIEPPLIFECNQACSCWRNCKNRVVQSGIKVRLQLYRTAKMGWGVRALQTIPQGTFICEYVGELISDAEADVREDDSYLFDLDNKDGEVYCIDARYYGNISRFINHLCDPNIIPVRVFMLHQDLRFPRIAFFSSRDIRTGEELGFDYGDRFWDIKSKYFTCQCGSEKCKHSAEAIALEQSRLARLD
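Using a bead-based AlphaScreen, monomethylated H3K9 product from 2 h room-temperature reactions (G9a 20 nM, peptide 500 nM, SAM 20 uM) was detected with 0.5 ug/mL rabbit anti-H3K9me1 antibody.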
JMJD2A Tudor inh: qHTS Assay for Inhibitors of JMJD2A-Tudor Domain; Lysine-specific demethylase 4A (Homo sapiens), O75164; AlphaScreen JMJD2A-Tudor / H3K4me3 peptide binding; 4.4% of 390,000 active; AID 504339, 2011; Potency, µM (doses to about 114 µM), for inactives: top-dose activity change, negative = inhibition, most hits filed as inhibitors; note: % is set by controls: 0 for no effect and ±100 for the full control effect; nearly all actives have a fitted effect of over 50% in size
BAZ2B block: qHTS Assay for Inhibitors of BAZ2B | AlphaScreen BAZ2B-H3K14Ac peptide displacement | AID 504333, 2011 | 4.4% of 360,000 active | Bromodomain adjacent to zinc finger domain protein 2B (Homo sapiens), Q9UIF8 | Potency, µM (series often up to 114 µM), for the others: top-dose activity change, negative = inhibition, actives largely listed as inhibitors; note: % is set by controls: 0 for no effect and ±100 for the full control effect; nearly all actives have a fitted effect of over 60% in size
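Inhibition is scored as reduced AlphaScreen emission. The BAZ2B/b-H3(5-23)K14Ac complex (50 nM each) in PBS pH 7.4, 0.01% Tween-20 meets compound (up to 110 uM) for 30 min at RT before bead addition.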
GLS inhibitor: qHTS for Inhibitors of Glutaminase (GLS); 0.21% of 410,000 active; GLS enzymatic activity, qHTS titration; Potency, µM (top dose mostly 45.5 µM), for the others: top-dose activity change, negative = inhibition, actives largely listed as inhibitors; Glutaminase kidney isoform, mitochondrial (Homo sapiens), O94925; note: % is set by controls: 0 for no effect and ±100 for the full control effect
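Compounds were pin-transferred onto hKGA, after which L-glutamine (1 mM solution) and a detection mix of glutamate oxidase, HRP and Amplex Red were added. Initial and 30 min RT fluorescence reads were collected.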
HP1b binding inh: HTS for Inhibitors of HP1-beta Chromodomain Interactions with Methylated Histone Tails | Chromobox protein homolog 1 (Homo sapiens), P83916 | AlphaScreen HP1-beta / biotin-H3K9me3 peptide binding | Potency, µM (series often up to 114 µM), inactives show at the highest dose activity change, negative = inhibition, usual class: inhibitors | 0.56% of 390,000 active; note: nearly all actives have a fitted effect of over 70% in size
Target sequence (P83916 whole entry, looked up): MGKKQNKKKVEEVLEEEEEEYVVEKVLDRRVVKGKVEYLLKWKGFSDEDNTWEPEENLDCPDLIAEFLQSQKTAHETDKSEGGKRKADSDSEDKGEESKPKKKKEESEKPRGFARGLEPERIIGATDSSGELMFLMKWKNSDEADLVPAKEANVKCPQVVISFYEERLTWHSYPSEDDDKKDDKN
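Compound inhibition of the preformed complex between 50 nM HP1-beta and 50 nM biotinylated H3K9me3 peptide was read by AlphaScreen. Buffer was PBS pH 7.4 with 0.01% Tween-20. Incubations ran 30 min at room temperature, with 10 ug/mL donor/acceptor beads.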
An asterisk follows results filed as active; ? = inconclusive; . = no result given; ! = not confirmed by another sample; [ ] = remark or other dose. Shown are actives, neighbours in structure and some others; about 10% of the full set was active somewhere. Calls come from the whole dose curve; as a rule, active = well fitted curve in the direction sought with a large enough effect; inconclusive = small, poorly fitted or top-dose-only effect, or another doubt; inactive = no such curve, though single readings can be large; an effect the other way counts as inactive or inconclusive. Potency is the fitted concentration of half-maximal effect.

SMILES	G9a block	JMJD2A Tudor inh	BAZ2B block	GLS inhibitor	HP1b binding inh
COc1cc(-c2cc(-c3ccccc3)nc(SCC(=O)Nc3nccs3)c2C#N)cc(OC)c1OC	11%	2%	-18%	2%	24%
O=Cc1c(NCCc2ccc(F)cc2)c2ccccc2[nH]c1=O	-1%	-16%	10%	-5%	22%
Cc1noc(NS(=O)(=O)c2ccc(N/C=C/C(=O)c3ccncc3)cc2)c1C	-42%[59 µM]	-16%	-9%	7%	11%
Fc1ccc(-c2n[nH]c(=S)n2Cc2ccccc2)cc1	?	18µM*	-1%	27%	6%
COc1ccc(CN2CCNC(=O)C2CC(=O)N(C)Cc2nc(C)cs2)c(OC)c1 (configuration not stated)	50µM*	-8%	-33%	-1%	9%
CC(=O)Nc1cccc(C(=O)OCC(=O)NC(C)c2ccc(F)cc2)c1 (configuration not stated)	-2%	-3%	-12%	2%	11%
O=[N+]([O-])c1ccc(N/N=C/c2sc(N3CCOCC3)nc2-c2ccccc2)c(S(=O)(=O)Nc2ccc(Cl)cc2)c1	40µM*	?	11µM*	16%	?
COc1ccc(C(=O)NCCN2CCN(C(=O)c3ccc(OC)c(OC)c3)CC2)cc1OC	-2%	-3%	-7%	-7%	55%
COc1ccccc1Nc1nc(N)nc(CN2CCCCCC2)n1	?	-17%[11.4 µM]	13µM*	10%	16%
CCOc1cccc(OCCOCCN(C)Cc2ccccc2)c1	-5%[12.7 µM]	-4%	2%	0%	21%
ON1C(c2ccc(Cl)cc2Cl)N(O)[C@H]2CCCC[C@H]21 (some centres not stated)	50µM*	-10%	-3%	5%	27%
CC(C)(C)Nc1c(C2CCNCC2)nc2c(OCc3ccccc3)cccn12	.	.	.	-4%	.
COc1ccc(OCC(=O)N2c3ccccc3CCc3ccccc32)cc1	59%[59 µM]	-15%	1%	0%	38%
Oc1ccc(-c2csc(Nc3ccccn3)n2)c(O)c1	45µM*	-26%	-12%	5%	14%
CC(C)C1OC2(C)OC(=N)C1(C#N)C(C#N)(C#N)C2c1ccccc1 (configuration not stated)	0%[59 µM]	-17%	-4%	?	22%
CCOc1cc(/C=C/C(=O)O)ccc1OCCOc1ccccc1	21%	-11%	-7%	1%	5%
O=C(O)CCCN1C(=O)/C(=C/C=C/c2ccco2)SC1=S	-170%[12.7 µM]	5.6µM*	4µM*	1%	14µM*
S=c1[nH]nc(-c2ccccn2)n1/N=C/c1cccc(Cl)c1	1.6µM*	20µM*	28µM*	-6%	-14%
C=CCn1c(SCC(=O)Nc2ccc3c(c2)CCC3)nnc1-c1cccs1	0%[12.7 µM]	-23%	-5%	11%	22%
O=c1[nH]c2cc(F)ccc2c2ccc(F)cc12	.	-32%	.	-15%	18%
CCOC(=O)c1ccc(-n2c(N)c(C(=O)NCc3ccco3)sc2=S)cc1	?	25µM*	40µM*	5%	16µM*
COCCNC(=S)N(CCc1c(C)[nH]c2ccccc12)Cc1ccco1	50µM*	-30%	?	-2%	4%
Cc1ccc(S(=O)(=O)N(CC(=O)N2CCOCC2)c2ccc(Br)cc2)cc1	14%	-3%	-1%	-2%	13%
COc1ccc(/C=C2\CCc3ccccc3C2=O)cc1Cn1nc(C)cc1C	0%[12.7 µM]	-35%	-36%	9%	3%
COc1ccc(C2CC(c3c(-c4ccccc4)c4cc(Cl)ccc4[nH]c3=O)=NN2S(C)(=O)=O)cc1 (configuration not stated)	2%[12.7 µM]	6%	2%	-6%	21%
SMILES	G9a block	JMJD2A Tudor inh	BAZ2B block	GLS inhibitor	HP1b binding inh
C/C(=C\c1ccccc1)CN1CCN(C)CC1	13µM*	-100%	?	1%	?
CCCc1cc(=O)oc2cc(OC(C)C(=O)NC3CC(C)(C)NC(C)(C)C3)ccc12 (configuration not stated)	7.1µM*	-13%	-2%	-10%	36%
Cc1nn(-c2ccccc2)c(C)c1C(=O)OCC(=O)Nc1ccccc1	-22%[59 µM]	-10%	-2%	4%	27%
CCOc1ccc(C(=O)NCCS(=O)(=O)N2CCN(c3cccc(Cl)c3)CC2)cc1	5%[59 µM]	-15%	14%	2%	75%
Cc1[nH]c2ccccc2c1/C=N/Nc1ccccc1[N+](=O)[O-]	7.9µM*	22µM*	5.6µM*	?	40µM*
COc1ccc(S(=O)(=O)n2nc(-c3ccco3)nc2NCc2ccc(N(C)C)cc2)cc1	11µM*	13µM*	25µM*	4%	-26%
O=C1C(c2ccncc2)N(CCC2=CCCCC2)C(=O)CN1C1CCCCC1 (configuration not stated)	28%	-7%	-6%	0%	42%
CC(C)CN(CC(C)C)CC(O)COc1ccc([N+](=O)[O-])cc1 (configuration not stated)	43%[59 µM]	-15%	1%	16%	40%
COc1ccccc1/C=N/NC(=S)Nc1cccnc1	1%	-24%	-15%	-10%	30%
Cc1c(OCC(=O)NC(Cc2ccc(Cl)cc2)C(=O)O)ccc2c1oc(=O)c1ccccc12 (configuration not stated)	-1%[12.7 µM]	-30%	56µM*	?	14%
c1ccc(OCc2ccc(CCCN3CCOCC3)cc2)cc1	12%[12.7 µM]	-19%	-5%	5%	6%
Cc1ccc(C(=O)NC2CCS(=O)(=O)C2)cc1S(=O)(=O)N1CCOCC1 (configuration not stated)	-32%[12.7 µM]	-9%	-1%	1%	6%
O=c1cc(CSc2ccc(Cl)cc2)[nH]c2[nH]n(-c3ccccc3)c(=O)c12	40µM*	?	35µM*	-16%	?
CS(=O)(=O)c1ccc2sc(NC(=O)c3cc4ccccc4o3)nc2c1	40µM*	1%	-13%	10%	25%
CCN(CC)c1ccc(/C=N/Nc2nc(C)cc(=O)[nH]2)c(O)c1	-9%[59 µM]	-22%	-15%	7%	23%
Cc1ccc2[nH]c(=O)c3cc(C(=O)N(C)c4ccc(C)c(C)c4)sc3c2c1	.	-22%	-16%	-3%	39%
O=C(Nc1ccc2nc3n(c(=O)c2c1)CCCCC3)c1ccccn1	25µM*	-24%	-27%	2%	9%
O=C1CC(Cc2ccccc2)C(=O)N1CCCn1ccnc1 (configuration not stated)	?	.	50µM*	.	.
COc1cc2c(cc1OC)C1=C(C#N)COCN1CC2	14µM*	-2%[11.4 µM]	?	4%	-6%
